Laboratory results from PubChem BioAssay (NCATS).
Inconclusive results are not listed. Activity calls are given as the source filed them. Unless noted, calls follow the shape of the dose curve; as a rule, active = well fitted curve in the direction sought with a large enough effect; inconclusive = small, poorly fitted or top-dose-only effect, or another doubt; inactive = no such curve, though single readings can be large; an effect the other way counts as inactive or inconclusive.

Key:
[1] = biological target: Cytochrome P450 3A4 (Homo sapiens) (UniProt P08684); test: qHTS Assay for Inhibitors and Substrates of Cytochrome P450 3A4 (AID 884); also: potency is read from the fitted curve at half-maximal effect; nearly all actives have a fitted effect of over 50% in size
Procedure, shortened: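 20 nM human CYP3A4 with 25 uM Luciferin-PPXE (at KM) in 200 mM KPO4, preincubated 10 min with compound; NADPH regeneration started a 60 min RT reaction. Luciferin detected by luminescence, normalized to 57 uM ketoconazole as full inhibition.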

[2] = biological target: Cytochrome P450 3A4 (Homo sapiens) (UniProt P08684); test: qHTS Assay for Activators of Cytochrome P450 3A4 (AID 885); also: nearly all actives have a fitted effect of over 65% in size
Procedure, shortened: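 Signal was normalized against complete inhibition by 57 uM ketoconazole. The reaction used 20nM CYP3A4 with 25uM Luciferin-PPXE, 10-min compound preincubation and a 60-min NADPH-supported step at RT.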

[3] = biological target: Ubiquitin carboxyl-terminal hydrolase 1 (Homo sapiens) (UniProt O94782); test: Inhibitors of USP1/UAF1: Pilot qHTS (AID 504865); also: potency is read from the fitted curve at half-maximal effect; nearly all actives have a fitted effect of over 35% in size
Procedure, shortened: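 Kinetic fluorescence assay: 1nM USP1/UAF1, 15 min compound preincubation, then 150nM Ub-Rho; 480/540 nm.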

[4] = biological target: Glutathione peroxidase 1 (Homo sapiens) (UniProt P07203); test: Primary qHTS Assay for Inhibitors of Recombinant Selenoprotein Glutathione Peroxidase 1 (GPX1) (AID 1845191); also: % is scaled to controls: 0 for no effect and ±100 for the full control effect; nearly all actives have a fitted effect of over 65% in size
Procedure, shortened: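 Recombinant GPX1 (10 nM final) was preincubated with compound for 30 min at room temperature, then reacted with 1 mM GSH, 0.5 mM CHP, 0.5 mM NADPH and 100 nM glutathione reductase; NADPH fluorescence (340/450 nm) was read at 0 and 15 min.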

[5] = biological target: Glucocorticoid receptor (Homo sapiens) (UniProt P04150); test: GR-GFP Redistribution (AID 450;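 active = compounds whose dose series gives a full or clear partial fitted curve of increased nuclear translocation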; also: potency is read from the fitted curve at half-maximal effect); conditions: U2OS GR-GFP nuclear translocation, laser cytometry, 2 h
[6] = biological target: Guanine nucleotide-binding protein G(i) subunit alpha-1 (Homo sapiens) (UniProt P63096); test: qHTS Assay for Inhibitors of RGS12 GoLoco Motif Activity (Green Fluorophore) (AID 879);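 also: 0% = labeled peptide with Gαi1 and full inhibition = labeled peptide alone without protein; negative values mean loss of peptide binding seen as reduced polarization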
Procedure, shortened: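 Fluorescence polarization assay: 50 nM Gαi1 with 10 nM FITC-labeled RGS12 GoLoco peptide in 10 mM Tris pH 7.5, 150 mM NaCl, 0.1 mM GDP, 0.05% NP40, 10 min at room temperature with compound.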

[7] = biological target: Muscarinic acetylcholine receptor M1 (Rattus norvegicus) (UniProt P08482); test: qHTS Assay for Antagonists of Acetylcholine Muscarinic M1 Receptor: Kinetic Measurement of Intracellular Calcium Response (AID 943);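 also: Fluo-4 calcium signal as peak divided by basal fluorescence over 4 min; nearly all actives have a fitted effect of over 75% in size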
Procedure, shortened: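 Rat M1-CHO cells, 2000/well, overnight → Fluo-4 no-wash dye with probenecid, 1 h 37C → compound 10 min, room temp → basal read 6 s → carbachol EC80 (100 nM) → 4 min kinetic read; peak/basal.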

[8] = biological target: Pyruvate kinase (Leishmania mexicana) (UniProt Q27686); test: qHTS Validation Assay for Inhibitors of Leishmania Mexicana Pyruvate Kinase (AID 945);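 also: 0% = DMSO only neutral control wells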
Procedure, shortened: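 Eight-point qHTS titrations in triplicate, data normalized to DMSO neutral control. Reaction: 0.2 nM LmPYK E451W mutant, 0.5 mM PEP, 0.1 mM ADP, 7 mM MgCl2, pH 7.2, one hour at room temperature; luminescent ATP detection.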

[9] = biological target: Pyruvate kinase PKM (Homo sapiens) (UniProt P14618); test: qHTS Assay for Activators of Human Muscle Pyruvate Kinase (AID 954; active = well fitted curve in the direction sought with a large enough effect, not every such curve was filed as active;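 also: 0% = uninhibited enzyme and -100% = no enzyme or full thiadiazolimine inhibition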)
Procedure, shortened: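 Human PKM2 activity is measured as ATP generation, detected by luciferase-coupled luminescence. The enzyme (0.1 nM) acts on 0.5 mM PEP and 0.1 mM ADP for 1 h at ambient temperature; data are normalized to uninhibited and full-inhibition wells.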

[10] = biological target: Alpha-galactosidase (Coffea arabica) (UniProt Q42656); test: Counterscreen for Glucocerebrosidase Inhibitors: qHTS Assay for Coffee Bean alpha-Galactosidase at pH 4.5 (AID 957);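 also: plate controls were enzyme alone for no effect and no enzyme for full effect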
Procedure, shortened: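 Coffee bean alpha-galactosidase 2 nM, substrate 4-MU-alpha-Gal 80 uM, pH 4.5 citrate/Tween-20, 20 min RT. Cpd titration 0.7 nM–77 uM. Stop pH 10, fluorescence 365/440 nm; Hill-equation AC50.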

[11] = biological target: alpha-glucosidase (Oryza sativa, rice) (UniProt Q653V4); test: Counterscreen for Glucocerebrosidase Inhibitors: qHTS Assay for Rice alpha-Glucosidase at pH 5.0 (AID 997);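 also: 0% = full activity with enzyme and -100% = basal without enzyme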
Procedure, shortened: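 Rice alpha-glucosidase (4 nM final) with 400 uM 4-methylumbelliferyl-alpha-D-glucopyranoside in citrate buffer pH 5.0, 20 min at room temperature, stopped at pH 10; fluorescence 365/440 nm, compounds 0.7 nM–77 uM, AC50 from Hill fits.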

[12] = biological target: Alpha-galactosidase (Coffea arabica) (UniProt Q42656); test: Counterscreen for Glucocerebrosidase Inhibitors: qHTS Assay for Coffee Bean alpha-Galactosidase at pH 5.9 (AID 998);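 also: plate controls were uninhibited enzyme for no effect and no-enzyme basal signal for full effect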
Procedure, shortened: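 Green coffee bean enzyme (2 nM final) was incubated with compounds (0.7 nM–77 uM) and 4-methylumbelliferyl alpha-D-galactopyranoside (80 uM) in citrate buffer pH 5.9, 20 min at room temperature. High-pH stop; fluorescence 365/440 nm; AC50 from Hill fits.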

[13] = biological target: DNA dC->dU-editing enzyme APOBEC-3G (Homo sapiens) (UniProt Q9HC16); test: qHTS for inhibitors of Vif-A3G interactions: Validation (AID 588379); also: 0% is about no effect
Procedure, shortened: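 HeLa cells stably expressing Vif and A3G-eYFP, 700 cells/well, incubated overnight at 37 deg C, then exposed to compound overnight at 37 deg C. Inhibition of Vif-mediated degradation read as increased yellow fluorescence (Ex 488/Em 500-530) by laser-scanning cytometry.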

[14] = biological target: Rap guanine nucleotide exchange factor 3 (Homo sapiens) (UniProt O95398); test: Confirmatory qHTS for agonist of cAMP-regulated guanine nucleotide exchange factor 3 (EPAC1) (AID 1645881);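 also: EPAC1 catalysed release of BODIPY-GDP from Rap1B seen as fluorescence loss; 100% = effect of cAMP agonist control; nearly all actives have a fitted effect of over 75% in size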
[15] = biological target: Rap guanine nucleotide exchange factor 4 (Homo sapiens) (UniProt Q8WZA2); test: Confirmatory qHTS for agonist of cAMP-regulated guanine nucleotide exchange factor 4 (EPAC2) (AID 1645884);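 also: nucleotide exchange releases bodipy-GDP from Rap1 and this lowers its fluorescence; % is scaled to controls: 0 for no effect and ±100 for the full control effect; nearly all actives have a fitted effect of over 65% in size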
[16] = biological target: Rap guanine nucleotide exchange factor 4 (Homo sapiens) (UniProt Q8WZA2); test: Confirmatory qHTS for antagonist of cAMP-regulated guanine nucleotide exchange factor 4 (EPAC2) (AID 1645885); also: nearly all actives have a fitted effect of over 25% in size; also: potency is read from the fitted curve at half-maximal effect; as to activity change, negative = inhibition: % is scaled to controls: 0 for no effect and ±100 for the full control effect
[17] = biological target: Rap guanine nucleotide exchange factor 3 (Homo sapiens) (UniProt O95398); test: Counterscreen qHTS for antagonist of cAMP-regulated guanine nucleotide exchange factor 3 (EPAC1) (AID 1645888);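 also: fluorescence loss as bound BODIPY-GDP is released from Rap1B; % of control where 0% means no effect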
Procedure, shortened: (§1)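 Measured: fluorescence of BODIPY-GDP bound to Rap1B, which falls as exchange proceeds. Conditions include 50 uM competing GDP, 5 and 30 min reads, and a later cAMP challenge for antagonist detection.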

[18] = biological target: Rap guanine nucleotide exchange factor 3 (Homo sapiens) (UniProt O95398); test: Counterscreen qHTS for agonist of cAMP-regulated guanine nucleotide exchange factor 3 (EPAC1) (AID 1645889); also: % of control where 0% means no effect; nearly all actives have a fitted effect of over 40% in size
Procedure, shortened: as §1

[19] = NFAT Signaling Pathway (AID 444; active = well fitted curve in either direction with a large enough effect, not every such curve was filed as active;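 also: carbachol stimulus at about its EC50 of 1 µM final; % is scaled to controls: 0 for no effect and ±100 for the full control effect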); conditions: Jurkat NFAT-bla M1, carbachol, beta-lactamase ratio, 5 h; at 17.2 µM (top of the series)
Procedure, shortened: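 Jurkat cells carrying an NFAT-driven β-lactamase reporter and co-transfected muscarinic M1 receptor were treated with compound plus carbachol (1 uM final, an EC50 level) for 5 h at 37 °C. CCF4 loading followed for 1 h at RT; 460/530 nm ratio gave %activity.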

[20] = qHTS Assay for Identification of Small Molecule Agonists for Hypoxia Response Element Signaling Pathway (AID 914; active = well fitted activation curve with a large enough effect in the signal ratio, with a control signal flat, not every such curve was filed as active; the % refers to the signal ratio; also: potency is read from the fitted curve at half-maximal effect); conditions: ME-180 (cervical carcinoma) HRE-bla reporter, beta-lactamase ratio, CoCl2, 17 h; activation: hits give high values
Procedure, shortened: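 HRE-bla ME-180 cells with beta-lactamase reporter under hypoxia response element, compounds with EC50 CoCl2 for 17 hours at 37 C. CCF4 substrate, 460nm/530nm emission ratio gave %Activity; AC50 from titration series.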

Sequence of Rap guanine nucleotide exchange factor 3 (Homo sapiens) (O95398 whole entry, looked up): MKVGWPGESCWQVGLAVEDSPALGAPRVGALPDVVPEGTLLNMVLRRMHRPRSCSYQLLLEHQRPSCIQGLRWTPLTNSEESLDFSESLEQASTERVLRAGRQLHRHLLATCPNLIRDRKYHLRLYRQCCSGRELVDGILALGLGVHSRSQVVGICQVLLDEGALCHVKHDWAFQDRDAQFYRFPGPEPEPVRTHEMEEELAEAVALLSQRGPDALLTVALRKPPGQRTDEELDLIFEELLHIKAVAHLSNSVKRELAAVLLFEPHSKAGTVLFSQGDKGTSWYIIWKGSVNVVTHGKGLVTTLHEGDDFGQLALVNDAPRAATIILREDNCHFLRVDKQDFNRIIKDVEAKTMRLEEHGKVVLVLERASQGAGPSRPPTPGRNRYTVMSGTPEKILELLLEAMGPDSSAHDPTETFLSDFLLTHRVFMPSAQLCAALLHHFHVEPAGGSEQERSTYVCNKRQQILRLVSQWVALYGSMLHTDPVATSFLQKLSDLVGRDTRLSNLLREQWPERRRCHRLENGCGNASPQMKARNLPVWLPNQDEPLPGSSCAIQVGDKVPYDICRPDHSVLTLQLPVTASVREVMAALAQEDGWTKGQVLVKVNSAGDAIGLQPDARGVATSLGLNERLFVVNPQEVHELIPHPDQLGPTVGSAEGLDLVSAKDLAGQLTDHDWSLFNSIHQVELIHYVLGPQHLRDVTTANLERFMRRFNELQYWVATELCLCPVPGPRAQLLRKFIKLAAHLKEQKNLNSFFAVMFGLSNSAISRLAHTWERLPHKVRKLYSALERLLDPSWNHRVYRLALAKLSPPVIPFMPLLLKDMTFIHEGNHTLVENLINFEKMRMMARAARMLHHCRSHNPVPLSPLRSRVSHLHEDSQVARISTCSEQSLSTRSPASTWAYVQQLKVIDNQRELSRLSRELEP
Sequence of Cytochrome P450 3A4 (Homo sapiens) (P08684 whole entry, looked up): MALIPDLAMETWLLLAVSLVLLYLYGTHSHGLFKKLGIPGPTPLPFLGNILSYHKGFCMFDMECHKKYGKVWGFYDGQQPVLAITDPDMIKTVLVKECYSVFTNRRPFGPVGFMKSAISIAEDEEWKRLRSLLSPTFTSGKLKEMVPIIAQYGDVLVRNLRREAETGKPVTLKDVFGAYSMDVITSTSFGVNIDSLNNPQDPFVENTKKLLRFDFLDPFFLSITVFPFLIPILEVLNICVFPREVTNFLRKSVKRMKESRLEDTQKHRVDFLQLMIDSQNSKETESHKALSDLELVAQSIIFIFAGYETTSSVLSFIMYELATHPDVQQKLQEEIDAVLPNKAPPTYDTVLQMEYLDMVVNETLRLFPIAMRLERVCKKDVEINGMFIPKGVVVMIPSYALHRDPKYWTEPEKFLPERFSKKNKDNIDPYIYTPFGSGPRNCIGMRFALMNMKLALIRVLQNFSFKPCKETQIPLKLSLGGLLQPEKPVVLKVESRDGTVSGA
Sequence of Rap guanine nucleotide exchange factor 4 (Homo sapiens) (Q8WZA2 whole entry, looked up): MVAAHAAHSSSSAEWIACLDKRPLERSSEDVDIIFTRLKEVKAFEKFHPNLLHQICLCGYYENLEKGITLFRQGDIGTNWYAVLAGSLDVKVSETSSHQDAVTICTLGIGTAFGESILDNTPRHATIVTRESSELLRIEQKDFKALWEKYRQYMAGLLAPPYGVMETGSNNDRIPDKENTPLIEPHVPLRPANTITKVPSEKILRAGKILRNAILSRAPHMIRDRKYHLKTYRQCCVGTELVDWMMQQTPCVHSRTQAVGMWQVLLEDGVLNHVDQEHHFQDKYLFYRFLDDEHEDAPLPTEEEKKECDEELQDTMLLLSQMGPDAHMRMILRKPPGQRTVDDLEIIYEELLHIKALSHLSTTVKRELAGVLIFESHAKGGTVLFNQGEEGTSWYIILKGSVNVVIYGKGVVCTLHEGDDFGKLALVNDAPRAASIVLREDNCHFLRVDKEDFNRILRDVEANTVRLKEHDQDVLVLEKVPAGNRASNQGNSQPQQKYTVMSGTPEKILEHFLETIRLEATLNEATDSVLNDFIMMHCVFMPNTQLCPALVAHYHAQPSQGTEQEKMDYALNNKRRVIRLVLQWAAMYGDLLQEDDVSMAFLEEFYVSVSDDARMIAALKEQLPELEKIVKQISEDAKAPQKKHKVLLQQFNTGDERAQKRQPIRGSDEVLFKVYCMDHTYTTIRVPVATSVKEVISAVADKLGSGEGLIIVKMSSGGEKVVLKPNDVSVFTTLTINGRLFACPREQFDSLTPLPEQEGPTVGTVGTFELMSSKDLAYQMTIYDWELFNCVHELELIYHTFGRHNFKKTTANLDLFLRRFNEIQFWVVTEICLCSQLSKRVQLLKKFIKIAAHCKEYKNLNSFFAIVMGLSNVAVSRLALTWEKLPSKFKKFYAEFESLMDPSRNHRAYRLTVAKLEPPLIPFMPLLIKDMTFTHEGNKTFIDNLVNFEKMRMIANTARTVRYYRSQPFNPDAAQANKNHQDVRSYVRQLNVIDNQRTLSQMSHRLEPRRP
Sequence of Glucocorticoid receptor (Homo sapiens) (P04150 whole entry, looked up): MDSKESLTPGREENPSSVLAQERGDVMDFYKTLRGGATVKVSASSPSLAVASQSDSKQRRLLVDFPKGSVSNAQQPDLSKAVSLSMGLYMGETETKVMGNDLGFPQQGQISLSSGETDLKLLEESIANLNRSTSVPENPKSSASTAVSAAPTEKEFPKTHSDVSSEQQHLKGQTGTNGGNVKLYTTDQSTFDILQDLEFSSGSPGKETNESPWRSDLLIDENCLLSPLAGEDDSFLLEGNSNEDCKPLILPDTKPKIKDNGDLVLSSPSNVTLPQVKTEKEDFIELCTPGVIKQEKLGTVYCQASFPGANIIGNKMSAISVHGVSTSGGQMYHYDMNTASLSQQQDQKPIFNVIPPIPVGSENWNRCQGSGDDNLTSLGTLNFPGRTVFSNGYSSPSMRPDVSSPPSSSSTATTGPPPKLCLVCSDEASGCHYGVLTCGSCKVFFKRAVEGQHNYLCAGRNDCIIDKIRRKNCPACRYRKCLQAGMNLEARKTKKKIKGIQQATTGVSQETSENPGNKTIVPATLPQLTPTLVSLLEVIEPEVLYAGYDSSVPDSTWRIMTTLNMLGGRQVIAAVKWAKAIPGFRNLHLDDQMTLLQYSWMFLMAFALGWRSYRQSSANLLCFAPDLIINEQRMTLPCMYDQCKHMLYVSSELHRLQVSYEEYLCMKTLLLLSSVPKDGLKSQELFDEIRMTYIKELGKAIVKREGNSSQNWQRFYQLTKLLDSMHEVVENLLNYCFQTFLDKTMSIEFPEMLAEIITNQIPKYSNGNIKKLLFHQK
Sequence of Alpha-galactosidase (Coffea arabica) (Q42656 whole entry, looked up): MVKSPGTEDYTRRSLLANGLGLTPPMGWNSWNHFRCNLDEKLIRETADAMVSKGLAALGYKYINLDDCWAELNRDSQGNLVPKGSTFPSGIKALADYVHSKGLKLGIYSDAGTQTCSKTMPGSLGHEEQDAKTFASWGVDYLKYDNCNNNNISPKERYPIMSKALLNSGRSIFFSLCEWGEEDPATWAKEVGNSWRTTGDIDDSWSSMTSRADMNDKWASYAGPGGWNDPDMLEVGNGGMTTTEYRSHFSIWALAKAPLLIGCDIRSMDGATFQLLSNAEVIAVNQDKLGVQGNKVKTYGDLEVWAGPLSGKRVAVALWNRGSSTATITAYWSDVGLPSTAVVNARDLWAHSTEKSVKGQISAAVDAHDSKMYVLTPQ
Sequence of Pyruvate kinase (Leishmania mexicana) (Q27686 2-499 E452W): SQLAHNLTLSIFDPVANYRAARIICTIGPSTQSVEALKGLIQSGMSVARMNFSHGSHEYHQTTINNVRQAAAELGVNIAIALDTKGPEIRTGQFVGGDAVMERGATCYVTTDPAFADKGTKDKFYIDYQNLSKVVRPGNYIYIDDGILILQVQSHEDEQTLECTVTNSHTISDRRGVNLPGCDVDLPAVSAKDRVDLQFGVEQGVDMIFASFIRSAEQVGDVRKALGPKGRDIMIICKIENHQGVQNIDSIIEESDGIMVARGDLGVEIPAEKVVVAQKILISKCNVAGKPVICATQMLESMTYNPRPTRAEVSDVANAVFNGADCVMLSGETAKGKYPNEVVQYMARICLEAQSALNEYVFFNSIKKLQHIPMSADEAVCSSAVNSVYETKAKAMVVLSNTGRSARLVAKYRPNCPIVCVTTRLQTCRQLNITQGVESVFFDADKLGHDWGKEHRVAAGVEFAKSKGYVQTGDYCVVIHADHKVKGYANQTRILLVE
Sequence of Pyruvate kinase PKM (Homo sapiens) (P14618 whole entry, looked up): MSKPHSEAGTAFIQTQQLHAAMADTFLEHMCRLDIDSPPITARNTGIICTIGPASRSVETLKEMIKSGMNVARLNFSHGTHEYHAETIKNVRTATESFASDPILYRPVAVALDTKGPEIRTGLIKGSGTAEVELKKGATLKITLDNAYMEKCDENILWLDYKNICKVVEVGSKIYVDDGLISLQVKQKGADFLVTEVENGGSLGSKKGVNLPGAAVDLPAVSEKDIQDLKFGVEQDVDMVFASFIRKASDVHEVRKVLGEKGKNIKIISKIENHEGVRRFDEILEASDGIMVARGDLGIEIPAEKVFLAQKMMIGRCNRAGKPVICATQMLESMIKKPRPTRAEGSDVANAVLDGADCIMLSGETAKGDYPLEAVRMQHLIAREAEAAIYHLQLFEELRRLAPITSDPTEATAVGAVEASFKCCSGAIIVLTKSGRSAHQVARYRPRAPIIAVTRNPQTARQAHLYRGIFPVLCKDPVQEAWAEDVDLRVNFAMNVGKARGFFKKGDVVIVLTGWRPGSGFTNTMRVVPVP
Sequence of DNA dC->dU-editing enzyme APOBEC-3G (Homo sapiens) (Q9HC16 whole entry, looked up): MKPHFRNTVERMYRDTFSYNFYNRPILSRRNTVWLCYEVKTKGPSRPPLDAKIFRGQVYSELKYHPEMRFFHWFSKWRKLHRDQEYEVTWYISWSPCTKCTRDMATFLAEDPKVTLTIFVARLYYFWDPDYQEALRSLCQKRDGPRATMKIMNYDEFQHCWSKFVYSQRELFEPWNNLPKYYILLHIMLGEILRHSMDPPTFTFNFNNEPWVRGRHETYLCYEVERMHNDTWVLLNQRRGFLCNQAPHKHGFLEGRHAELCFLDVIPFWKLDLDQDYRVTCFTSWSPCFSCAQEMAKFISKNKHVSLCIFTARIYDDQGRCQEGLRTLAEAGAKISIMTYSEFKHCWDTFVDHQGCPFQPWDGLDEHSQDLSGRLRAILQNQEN

CCCCCC1C(=O)O[C@H](C)[C@@H](NC(=O)c2cccc(NC=O)c2O)C(=O)OC(C)C1OC(=O)CC(C)C (some centres not stated)
inactive: Potency [2]
active: Potency [1] 7.94 µM

CC(C)=CCCC1(C)C=Cc2c(O)c3c(c(CC=C(C)C)c2O1)OC12C(=CC4CC1C(C)(C)OC2(C/C=C(/C)C(=O)O)C4=O)C3=O (configuration not stated)
inactive: Potency [2] | Potency [4]
active: Potency [3] 20 µM

CCCCCCC(C)(C)c1ccc([C@@H]2C[C@H](O)CC[C@@H]2CCCO)c(O)c1
active: Potency [16] 35 µM
inactive: Potency [5] > 46 µM | outcome [6] | Potency [7] | Potency [8] | outcome [9] | outcome [10] | outcome [11] | outcome [12] | outcome [13] | Potency [14] | Potency [15]

O=C1NC(=O)N(Cc2ccc(F)cc2)C(=O)/C1=C\C=C\c1ccco1
inactive: Potency [14] | activation [15] 3.22% [at 17.1 µM, percent relative to cAMP agonist control] | activity change, negative = inhibition [16] -5.04% [at 12.7 µM] | activity change, negative = inhibition [17] 6.52% [at 30.8 µM] | activation [18] 7.61% [at 30.8 µM]

CCCCN1C(=O)/C(=C/c2ccc(N(C)C)cc2)C(=O)N(Cc2ccco2)C1=O
inactive: Potency [14] | activation [15] 15.2% [at 17.1 µM, percent relative to cAMP agonist control] | activity change, negative = inhibition [16] 35.5% [at 12.7 µM] | activity change, negative = inhibition [17] 25.6% [at 30.8 µM]

COc1cc(-n2c(=S)[nH]c3ccc(C)cc3c2=O)c(Cl)cc1Cl
inactive: Potency [14] | activation [15] 8.75% [at 17.1 µM, percent relative to cAMP agonist control] | activity change, negative = inhibition [16] -17.7% [at 12.7 µM] | activity change, negative = inhibition [17] -20.5% [at 30.8 µM] | activation [18] 24.2% [at 30.8 µM]

COP(=O)(/C=C(\Cl)c1ccccc1)/C=C(\Cl)c1ccccc1
inactive: Potency [14] | Potency [15] | Potency [16] | Potency [18]

NS(=O)(=O)c1ccc(-c2ccc(C=C3C(=O)NC(=O)NC3=O)o2)cc1
inactive: Potency [14] | Potency [15] | Potency [16] | outcome [17] | Potency [18]

Nc1c(C(=O)NCc2ccco2)c2nc3ccccc3nc2n1Cc1ccc(F)cc1
active: activity change, negative = inhibition [19] 108% [activator] | Potency [20] 7.94 µM
inactive: Potency [5] > 20.6 µM | Potency [14] | Potency [15] | Potency [16] | outcome [17] | Potency [18]

COc1ccc(-n2nnnc2C(c2ccccc2OC(F)(F)F)N2CCC(n3c(=O)[nH]c4ccccc43)CC2)cc1 (configuration not stated)
inactive: Potency [14] | activation [15] 2.83% [at 17.1 µM, percent relative to cAMP agonist control] | activity change, negative = inhibition [16] -5.88% [at 12.7 µM] | activation [18] 2.08% [at 30.8 µM]
